Data on 40 molecules can be found in PubChem BioAssay (EPA / NIEHS).

Active and inactive are the calls of the source. Rule for the calls: active = hit-call score of the fitted dose curve at least 0.9, where 1 is the maximum; inactive = score below 0.9.

The nature of the experiment: APR_HepG2_NuclearSize_24hr: Apredica 24-hour HepG2 Assay for Nuclear Size (AID 2282907). The settings on record: high-content imaging, actives raise or lower the signal. The method, then: APR_HepG2_24hr is a cell-based, multiplexed-readout assay that uses HepG2, a human liver cell line, with measurements taken at 24 hours after chemical dosing in a 384-well plate.APR_HepG2_NuclearSize_24hr is one of 10 assay component(s) measured or calculated from the APR_HepG2_24hr assay. It is designed to make measurements of cell phenotype, a form of morphology reporter, as detected with fluorescence intensity signals by HCS Fluorescent Imaging technology.Data from the assay component APR_HepG2_NuclearSize_24hr was analyzed into 1 assay endpoint. This assay endpoint, APR_HepG2_NuclearSize_24hr, was analyzed with bidirectional fitting relative to DMSO as the negative control and baseline of activity. Using a type of morphology reporter, measures of all nuclear dna for gain or loss-of-signal activity can be used to understand the signaling at the nuclear-level. Furthermore, this assay endpoint can be referred to as a primary readout, because this assay has produced multiple assay endpoints where this one serves a signaling function. To generalize the intended target to other relatable targets, this assay endpoint is annotated to the cell morphology intended target family, where the subfamily is organelle conformation.
Cells were treated with dimethyl sulfoxide (DMSO) as a solvent control at a final concentration of 0.5% v/v or with compounds in DMSO with a resulting final DMSO concentration of 0.5% v/v. Compound treatment was done at concentrations of 0.39, 0.78, 1.56, 3.12, 6.24, 12.5, 25, 50, 100, and 200 uM in duplicate on each plate. Cells were treated with compounds for 1, 24, or 72 hr. Carbonyl […] m-chloro-phenylhydrazone (CCCP) and taxol were used as positive controls for mitochondrial function and cytoskeletal stability, respectively; DMSO served as the negative control for this experiment. Cells were fixed by the direct addition of 50 uL formaldehyde in Hank's Balanced Salt Solution (HBSS) to a final concentration of 3.7%. After incubation in the fixation medium for 30 min at room temperature (293-298 K), cells were rinsed twice with HBSS and treated with cell permeabilization buffer (16 uL of 0.5% Triton X-100) for 10 min at room temperature (293-298 K) before labeling. For mitochondrial membrane potential and mitochondrial measurements, pre-fixed cells were incubated with 50 uL of MitoTracker Red CMXRos (Invitrogen) at a concentration of 250 nM for 30 min before fixation. In the remaining cases, post-fixed cells were labeled by incubation with a multiplexed mixture of primary antibodies in HBSS for 60 min at room temperature (293-298 K) to detect immunoreactivity of c-Jun (1:500), phospho-histone H3 (1:100), phospho-histone H2A.x (1:200), p53 (1:400), alpha-tubulin (1:200) and Hoechst 33342 (2 ug/mL). Cells were labeled for multiplexed imaging on two separate plates: a) Hoechst 33342, MitoTracker Red, phospho-histone H3, and alpha-tubulin, and b) Hoechst 33342, phospho-histone H2A.x, and c-Jun. A final rinse with HBSS (50 uL) was performed before analysis. The primary and secondary antibodies for the proteins were phospho-histone H3 (rabbit anti-phospho-histone H3 and FITC-donkey anti-rabbit IgG), phospho-histone H2A.x (mouse anti-phospho-histone H2A.x and FITC-donkey anti-mouse IgG), c-Jun (rabbit anti-phospho-c-Jun and Cy3-donkey anti-rabbit IgG), p53 (sheep anti-p53 and Cy5-donkey anti-sheep IgG), alpha-tubulin (mouse anti-alpha-tubulin and Cy5-donkey anti-mouse IgG). These antibodies are available as the CellCiphr HepG2 assay kit (Millipore).Digital images of each well were captured using a Cellomics ArrayScan VTI (Thermo Scientific Cellomics) (0.8 NA objective, 0.63x optical coupler, and XF-93 filter set) at 20x magnification. The images were acquired using the autofocus feature of the ArrayScan instrument, which entails the following steps. First, the camera focuses on channel 1 (Hoechst 33342), where nuclei are identified. Second, a Z offset of 1 um is used for capturing mitochondria (MitoTracker Red). […]
As to `CCOc1ccc(C(C)(C)COCc2cccc(Oc3ccccc3)c2)cc1`, the molecule was classed as inactive.
As for `O=[N+]([O-])c1ccc(Cl)c(Cl)c1`, the molecule was classed as inactive.
In the case of `O=[N+]([O-])c1ccccc1`, the molecule was called inactive.
The result for `CCC1(c2ccccc2)C(=O)N=C(O)NC1=O` (stereo not given) reads “inactive”; that for `O=C(O)C1C(C(=O)O)C2(Cl)C(Cl)=C(Cl)C1(Cl)C2(Cl)Cl` (stereo not given), “inactive”.
Consider `CCNc1nc(Cl)nc(NC(C)(C)C)n1`, for which the molecule was called inactive.
With `CCOC(=O)c1ccccc1C(=O)OCC`, the call was inactive.
As for `CCOP(=S)(OCC)SCSCC`, the outcome was inactive.
`CCCCN(CCCC)SN(C)C(=O)Oc1cccc2c1OC(C)(C)C2`: the molecule was called inactive.
With `CCOS(=O)(=O)OCC` the entry was “inactive”.
Consider `c1nc[nH]n1`, for which the molecule was called inactive.
For the molecule `CCCN(CCC)c1c([N+](=O)[O-])cc(C(C)C)cc1[N+](=O)[O-]`, the result was inactive.
Turning to `CSC(C)(C)C=NO`, the outcome was inactive.
With `c1cc2c3c(cccc3c1)CC2` the entry was “inactive”.
With `c1ccc(OP(Oc2ccccc2)Oc2ccccc2)cc1` the entry was “inactive”; with `CCCCc1ccccc1`, “inactive”.
As to `CCN(CC)c1ccccc1`, the result was inactive.
As to `Nc1ccc2ccccc2c1`, the molecule was called inactive.
Take `CC(Cc1ccc(OCC(=O)O)cc1)NCC(O)c1csc(C(F)(F)F)n1` (stereo not given): the call was inactive.
With `Nc1cc2c3c(c1)C(c1ccccc1)=N[C@@H](NC(=O)c1cccnc1)C(=O)N3CC2` the entry was “inactive”; with `CCOP(=S)(Oc1ccc([N+](=O)[O-])cc1)c1ccccc1` (stereo not given), “inactive”; with `O=P1(N(CCCl)CCCl)NCCCO1` (stereo not given), “inactive”.
`CCCCCCCc1ccc(O)cc1`: the outcome was inactive.
With `[N-]=[N+]=[N-]`, the molecule was classed as inactive.
With `O=P(Oc1ccccc1)(Oc1ccccc1)Oc1ccccc1` the entry was “inactive”.
As for `Cc1ccc([N+](=O)[O-])cc1C`, the outcome was inactive.
`O=C(O)C(Cl)Cl`: the result was inactive.
With `Cc1cccc(N)c1`, the call was inactive.
Consider `CCC(C)(C)c1ccc(O)cc1`, for which the result was inactive.
Turning to `c1ccc2c(c1)Nc1ccccc1S2`, the molecule was called inactive.
As for `CC(C)(C)OOC(C)(C)C`, the molecule was classed as inactive.
`ClC(Cl)(Cl)c1ccccc1`: the call was inactive.
`COCCOCCO`: the molecule was classed as inactive.
As to `CN(C)C(=O)Cl`, the molecule was called inactive.
As for `ClC(Cl)c1ccccc1`, the call was inactive.
With `CC(Cl)(Cl)C(=O)O` the entry was “inactive”; with `CCCCN(CCCC)N=O`, “inactive”; with `Cc1ccc(N)cc1N`, “inactive”.
On to `Nc1ccc(Cl)cc1`, for which the molecule was called inactive.
On to `OCC1CO1` (stereo not given), for which the call was inactive.
